Measured values reported in PubChem BioAssay (NCATS).
Records with an inconclusive call do not appear. Calls of active or inactive are those of the source. Calls follow the shape of the dose curve; as a rule, active = well fitted curve in the direction sought with a large enough effect; inconclusive = small, poorly fitted or top-dose-only effect, or another doubt; inactive = no such curve, though single readings can be large; an effect the other way counts as inactive or inconclusive. *1 amine or outer side, *2 acyl side, *3 side chain or, on linkers, in order; H or OH if unused. Where a SMILES comes first, the peptide text is derived from it. Bridges are numbered along the chain shown (N, C = ends). [ ]: non-standard residue; d: D form. The star is where a group is joined. ξ: configuration not given here. X10 = NC1=NCCC(C(N[*:1])C(=O)[*:2])N1; ΔAla(3-NHCONH2) = NC(=O)NC=C(N)C(=O)O; ξβ3hOrn = NCCCC(N)CC(=O)*; Dap = NC[CH](N)C(=O)O

Assays:
[1] = qHTS assay for measurement of the activity of small molecule inhibitors on Zika virus induced Caspase-3 activity in human iPSC derived neural progenitor cells (hNPCs) (AID 1224857); also: % of control where 0% means no effect; nearly all actives have a fitted effect of over 65% in size
In short: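 Human iPSC-derived neural progenitor cells pretreated 1 hr with compounds, then infected with Zika virus (2 FFU/cell) for 6 hours at 37 C. Caspase-3/7 measured by Caspase-Glo luminescence; % inhibition calculated from induction scaled to uninfected (0%) and infected (100%) wells.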

[2] = qHTS assay for measurement of the activity of small molecule inhibitors on Zika virus induced Caspase-3 activity in human astrocytoma cells (AID 1224859);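 also: plate controls were ZIKV-infected untreated cells for no effect and uninfected cells for full effect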
In short: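 SNB-19 astrocytoma cells, 250/well, pretreated 1 h with compounds, then Zika virus at 2 FFU/cell for 6 h at 37 C; Caspase-Glo 3/7 luminescence after 30 min; percent inhibition normalised to uninfected and infected controls.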

[3] = NS1 protein of Zika virus - qHTS assay to identify small molecule inhibitors in human HEK 293 cells (AID 1347053);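 also: series mostly up to about 46 µM; plate controls were infected untreated cells for no effect and uninfected cells for full effect; nearly all actives have a fitted effect of over 55% in size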
In short: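 HEK 293; 20 h pre-culture, 37 C/5% CO2; cpd 1 h pre-infection; ZIKV MR766, MOI = 0.5, 24 h, 37 C; TR-FRET NS1 readout (two anti-NS1 Abs); norm. to no-virus vs infected.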

[4] = qHTS of pediatric cancer cell lines to identify multiple opportunities for drug repurposing: Primary screen for TC32 cells (AID 1347089); also: % is scaled to controls: 0 for no effect and ±100 for the full control effect; nearly all actives have a fitted effect of over 60% in size
In short: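 Luminescent CellTiter-Glo read-out of metabolically active TC32 cells after 48 h compound exposure. Primary: MIPE 11-point, 0.78 nM–46 µM; NPC 8-point, 0.59 nM–46 µM. Confirmatory: 11-point dilutions.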

CN(C)CCOC(c1ccccc1)c1ccc(Br)cc1 (stereo not given)
inactive: Potency [1] | outcome [2] | Potency [3] | Potency [4]

NCCCC(N)CC(=O)NCC1NC(=O)C(CO)NC(=O)C(N)CNC(=O)C(C2CCN=C(N)N2)NC(=O)C(=CNC(N)=O)NC1=O (stereo not drawn) (H-[Dap]S[Dap](ξβ3hOrn)[ΔAla(3-NHCONH2)][X10]; lactam 1-C; configuration not given here)
inactive: activity change, negative = inhibition [1] 2.09% [at 0.568 µM] | activity change, negative = inhibition [2] -8.34% [at 0.568 µM] | activity change, negative = inhibition [3] 1.27% [at 0.593 µM] | activity change, negative = cytotoxic [4] 5.9% [at 0.594 µM]

COC(=O)c1cc(S(N)(=O)=O)ccc1OC
inactive: Potency [1] | outcome [2] | Potency [3] | Potency [4]

COc1cc2nc(Cl)nc(N)c2cc1OC
inactive: Potency [1] | outcome [2] | Potency [3] | Potency [4]

CCCC(CCC)(C(=O)OCC)C(=O)OCC
inactive: Potency [1] | outcome [2] | Potency [3] | Potency [4]
